Shown are actives, neighbours in structure and some others; about 15% of the full set was active somewhere.
ELG1 repair inh – blocks ELG1-dependent DNA repair in HEK293T cells; HEK293T ELG1-luciferase reporter, luminescence, 16 h; DNA damage induced by 5-fluorouridine; Potency, µM (series often up to 46.1 µM), for the others: at the top dose activity change, negative = inhibition, most hits filed as inhibitors; 2.3% of 330,000 active; further: nearly all actives have a fitted effect of over 55% in size
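Step one: seed 2,000 cells per well. Step two: pin-transfer compound or DMSO alongside 5-fluorouridine. Step three: incubate 16 hr, 37 °C, 5% CO2. Step four: add ONE-Glo, wait 30 min, read luminescence.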
DT40 TDP1 CPT – DT40-hTDP1 cell growth loss with CPT; chicken DT40 Tdp1-/-;hTDP1 cells + 20 nM CPT, ATP luminescence, 48 h; Potency, µM (highest dose often 46.2 µM), without a hit: at the highest dose activity change, negative = growth inhibition, actives largely listed as inhibitors; 12% of 420,000 active; AID 686979; further: nearly all actives have a fitted effect of over 55% in size
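Cell growth measured by CellTiter-Glo luminescence after a minimum 48 h, 37 C compound exposure with 20 nM CPT in Tdp1-knockout DT40 cells stably expressing hTDP1, seeded 400/well; qHTS titration format.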
TDP1 cell noCPT – qHTS for Inhibitors of human tyrosyl-DNA phosphodiesterase 1 (TDP1): qHTS in cells in absence of CPT; DT40 Tdp1-/- hTDP1 cells, no CPT, ATP luminescence, 48 h; Potency, µM (top dose mostly 46.2 µM), inactives show at the highest dose activity change, negative = growth inhibition, most hits filed as inhibitors; 15% of 420,000 active; AID 686978, 2013; further: nearly all actives have a fitted effect of over 55% in size
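Chicken DT40 Tdp1-/- cells stably complemented with human TDP1 were seeded at 400 cells/well with DMSO in place of 20 nM camptothecin. After compound pinning, cells grew at least 48 hr at 37 °C; viability read by CellTiter-Glo luminescence.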
ALOX12 inh – ALOX12 (human) lipoxygenase inhibition | Potency, µM (doses to about 108 µM), without a hit: at the highest dose activity change, negative = inhibition, hits mostly inhibitors | 1.1% of 580,000 active | purified 12hLO, xylenol orange hydroperoxide absorbance
Target sequence (P18054 whole entry, looked up): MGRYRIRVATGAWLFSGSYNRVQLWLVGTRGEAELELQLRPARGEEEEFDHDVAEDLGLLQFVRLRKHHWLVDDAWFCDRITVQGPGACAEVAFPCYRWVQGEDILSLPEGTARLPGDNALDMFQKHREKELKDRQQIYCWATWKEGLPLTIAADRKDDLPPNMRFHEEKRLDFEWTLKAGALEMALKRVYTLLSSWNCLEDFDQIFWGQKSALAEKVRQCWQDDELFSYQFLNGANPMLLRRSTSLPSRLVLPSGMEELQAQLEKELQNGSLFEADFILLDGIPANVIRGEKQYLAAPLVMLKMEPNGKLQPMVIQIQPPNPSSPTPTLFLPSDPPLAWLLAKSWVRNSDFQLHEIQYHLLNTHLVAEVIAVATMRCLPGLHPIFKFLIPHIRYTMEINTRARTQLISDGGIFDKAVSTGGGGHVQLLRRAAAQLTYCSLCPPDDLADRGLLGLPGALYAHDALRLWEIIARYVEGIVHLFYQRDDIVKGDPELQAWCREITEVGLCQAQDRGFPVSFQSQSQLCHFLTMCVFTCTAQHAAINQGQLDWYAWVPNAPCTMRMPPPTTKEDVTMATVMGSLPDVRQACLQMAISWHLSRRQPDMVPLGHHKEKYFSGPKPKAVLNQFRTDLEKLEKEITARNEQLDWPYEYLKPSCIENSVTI
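Hydroperoxide product was detected by ferrous iron/xylenol orange as the 573 to 405 nm absorbance ratio. Arachidonic acid at 40 uM (final) was turned over for 30 min at room temperature by 150 nM human 12hLO, pH 7.0 Hepes buffer, after 15 min compound preincubation.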
RORgamma inh – inhibitors of mouse ROR gamma transcriptional activity; P51450; Drosophila S2 Gal4-RORgamma UAS-luciferase reporter, 20 h; Potency, µM (highest dose often 53.6 µM), for the others: at the highest dose activity change, negative = inhibition, hits mostly inhibitors; 5.4% of 310,000 active; AID 2551; further: nearly all actives have a fitted effect of over 60% in size
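Drosophila S2 cells stably expressing Gal4-DBD/mouse RORγ fusion under metallothionein promoter plus UAS-luciferase; compound 1 h, then 700 uM CuSO4 induction for 20 h at ambient temperature; inhibition read as reduced luminescence.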
VP16 counter – Gal4-VP16 reporter inhibition counter-screen | Drosophila S2 Gal4-VP16 UAS-luciferase, luminescence, 20 h | Potency, µM (titrated, usually from 53.6 µM), for the others: at the highest dose activity, negative = inhibition, usual class: inhibitors | 3.5% of 310,000 active | AID 2546;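 further: Gal4-VP16 expression switched on by copper sulfate through the metallothionein promoter; nearly all actives have a fitted effect of over 50% in size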
An asterisk follows results filed as active; [ ] = remark or other dose. The call rests on the fitted dose curve; in most records, active means well fitted curve in the direction sought with a large enough effect; inconclusive means small, poorly fitted or top-dose-only effect, or another doubt; inactive means no such curve, though single readings can be large; an effect the other way counts as inactive or inconclusive. On the % scale 0 is the no-effect control and ±100 the full control effect; potency means the concentration at half of the fitted maximal effect.

Screening Cc1coc2c(C)c3oc(=O)c(CCC(=O)NCCc4ccccc4)c(C)c3cc12 returned DT40 TDP1 CPT 13µM*, TDP1 cell noCPT 16µM* and ALOX12 inh -14%.
`O=C1OCCCN1C1CCN(S(=O)(=O)c2cccs2)CC1` gave ALOX12 inh 9%[6.33 µM].
O=C(NC1CCCc2ccccc21)C1CCN(S(=O)(=O)N2CCCCCC2)CC1 (configuration not stated) was read as ELG1 repair inh inconclusive, DT40 TDP1 CPT 13µM*, TDP1 cell noCPT 18µM*, ALOX12 inh -3%, RORgamma inh inconclusive and VP16 counter -16%.
CCCCn1c(NCc2ccc(OC)cc2O)nc2ccccc21 was read as DT40 TDP1 CPT 15µM*, TDP1 cell noCPT 10µM* and ALOX12 inh inconclusive.
`Cc1ccc(-n2[nH]c(=O)c(-c3ccccn3)c2C)cc1` gave ELG1 repair inh inconclusive, DT40 TDP1 CPT -1%, TDP1 cell noCPT 1%, ALOX12 inh 0%, RORgamma inh 1.3µM* and VP16 counter 2.8µM*.
For CN(CCc1ccccc1)C(=O)c1ccc(NC(=O)Cc2cccc(NC(=O)C3CCN(C(=O)C4CCCC4)CC3)c2)cc1 the results were DT40 TDP1 CPT inconclusive, TDP1 cell noCPT 9.2µM* and ALOX12 inh 22%.
Screening COc1ccccc1CC(=O)N1CCN(c2ccc([N+](=O)[O-])cc2)CC1 returned ELG1 repair inh inconclusive, DT40 TDP1 CPT 15µM*, TDP1 cell noCPT 9.2µM*, ALOX12 inh 0%, RORgamma inh 24% and VP16 counter 0%.
For O=C(NC(=S)N1CCN(c2ccc(F)cc2)CC1)C12CC3CC(CC(C3)C1)C2 the results were ELG1 repair inh inconclusive, DT40 TDP1 CPT inconclusive, TDP1 cell noCPT inconclusive, ALOX12 inh -15%, RORgamma inh 1.3µM* and VP16 counter 3.2µM*.
For CCC1c2nccn2CCCN1C(=O)CCc1ccc(OC)c(OC)c1 (configuration not stated) the results were ALOX12 inh 3%.
For Cc1noc(C)c1-c1nc(NC2CC2)c2ccccc2n1 the results were DT40 TDP1 CPT 0%, TDP1 cell noCPT inconclusive, ALOX12 inh inconclusive, RORgamma inh -30% and VP16 counter 2%.
`CN(Cc1ccccc1)c1nc2c(c(=O)n(C)c(=O)n2C)n1CCSc1nc2ccccc2o1` gave ALOX12 inh -2%.
CCCCN1CN(Cc2ccco2)CNC1=S was read as ELG1 repair inh 11%, DT40 TDP1 CPT 12%, TDP1 cell noCPT 2%, ALOX12 inh 6%, RORgamma inh 13µM* and VP16 counter inconclusive.
For COc1ccc(C2=C(C)C(=O)N(Cc3ccc(C(=O)Nc4cccc(F)c4)cc3)S2(=O)=O)cc1 the results were DT40 TDP1 CPT 21µM*, TDP1 cell noCPT 23µM* and ALOX12 inh -2%.
COCCNC(=O)C1(C)CCCN(Cc2ccc(Cl)c(Cl)c2)C1 (configuration not stated) was read as DT40 TDP1 CPT 21µM* and TDP1 cell noCPT 16µM*.
CCN(CC)C(=O)CSC1=C(C#N)C(c2cccs2)C=C(C)N1 (configuration not stated) was read as ELG1 repair inh -12%, DT40 TDP1 CPT inconclusive, TDP1 cell noCPT 23µM*, ALOX12 inh inconclusive, RORgamma inh -10% and VP16 counter 6%.
For N#Cc1ccc(-c2ccccc2)nc1SCC(=O)c1cc2ccccc2oc1=O the results were ELG1 repair inh 20%, DT40 TDP1 CPT 23µM*, TDP1 cell noCPT inconclusive, ALOX12 inh 0%, RORgamma inh 38% and VP16 counter -1%.
For CSc1cccc(NC(=O)CN2C(=O)NC3(CCC(C)CC3)C2=O)c1 (configuration not stated) the results were ALOX12 inh 0%.
For O=[N+]([O-])c1ccc(Nc2c3ccccc3nc3ccccc23)cc1 the results were ELG1 repair inh inconclusive, DT40 TDP1 CPT inconclusive, TDP1 cell noCPT inconclusive, ALOX12 inh inconclusive, RORgamma inh 22µM* and VP16 counter -6%.
For CNC(=O)/C=C/c1ccc(C)cc1C the results were ALOX12 inh 0%.
O=C(Nc1nccs1)[C@@H]1C[C@@H](c2ccc(F)cc2)N([S+](=O)([O-])c2ccccc2)C1 was read as ALOX12 inh 71%[176 µM].
`COc1ccc(NC(=O)CN(C)C(=O)c2cccc(-n3cccc3)c2)cc1` gave ELG1 repair inh 8%, DT40 TDP1 CPT -29%, TDP1 cell noCPT -28% and ALOX12 inh -29%.
For [O-][n+]1cccc2c(Br)cc(Br)c(O)c21 the results were ELG1 repair inh inconclusive, DT40 TDP1 CPT inconclusive, TDP1 cell noCPT inconclusive, ALOX12 inh -22%, RORgamma inh 0.56µM* and VP16 counter 0.71µM*.
Screening CCN1c2cc(C(=O)NCCOc3ccccc3OC)ccc2C(=O)N2CCCCCC21 (configuration not stated) returned ALOX12 inh 17%.
O=C(CN1CCCCC1)Nc1nc(-c2ccc(F)c(F)c2)cs1 was read as ELG1 repair inh inconclusive, DT40 TDP1 CPT inconclusive, TDP1 cell noCPT inconclusive, ALOX12 inh 1%, RORgamma inh 0% and VP16 counter -3%.
Screening CCOc1ccc2nc(NC(=O)C3CCCN(S(=O)(=O)c4cccc5nonc45)C3)sc2c1 (configuration not stated) returned ELG1 repair inh 23µM*, DT40 TDP1 CPT inconclusive, TDP1 cell noCPT 16µM*, ALOX12 inh 20%, RORgamma inh 43% and VP16 counter 5%.
`O=C1CC(N(O)C2CC(=O)N(Cc3ccccc3)C2=O)C(=O)N1Cc1ccccc1` (configuration not stated) gave ELG1 repair inh -5%, DT40 TDP1 CPT 21µM*, TDP1 cell noCPT 10µM*, ALOX12 inh -3%, RORgamma inh -17% and VP16 counter inconclusive.
Cc1ccc(Nc2nc(N)nc(CC#N)n2)cc1 was read as ELG1 repair inh inconclusive, DT40 TDP1 CPT 0%, TDP1 cell noCPT 15%, ALOX12 inh 22%, RORgamma inh 17% and VP16 counter -3%.
